Test results reported in the supplement of paper PMC13380429.

How the values were obtained:
[1] = tested on: Vero E6 infected with SARS-CoV-2; test: morphology score (similarity to uninfected cells); higher = more like uninfected cells; conditions: 24 h
[2] = tested on: Vero E6 infected with SARS-CoV-2; test: SARS-CoV-2 infection rate relative to infected DMSO; higher = more infection, active = 60 or less; conditions: 24 h

## O=C(CN1C(=O)C2(CCCC2)NC[C@H]1c1cc(F)cc(F)c1)Nc1ccc2c(c1)C[C@@]1(C2)C(=O)Nc2ncccc21 (10 µM)
[1]
  morphology score: 0.0766
[2]
  SARS-CoV-2 infection rate: 101% (inactive)

## CCn1c(-c2nonc2N)nc2c(C#CC(C)(C)O)ncc(OC[C@H]3CCCNC3)c21 (10 µM)
[1]
  morphology score: 0.337
[2]
  SARS-CoV-2 infection rate: 105% (inactive)

## O=C(NO)c1ccc2[nH]c(=O)c(CCCc3ccccc3)nc2c1 (10 µM)
[1]
  morphology score: -0.0251
[2]
  SARS-CoV-2 infection rate: 100% (inactive)

## CN1CCN(CCCN2c3ccccc3Sc3ccc(Cl)cc32)CC1 [prochlorperazine] (10 µM)
[1]
  morphology score: 0.742
[2]
  SARS-CoV-2 infection rate: 27.5% (active)

## O=c1n(CC2CO2)c(=O)n(CC2CO2)c(=O)n1CC1CO1 (stereo not given) [teroxirone] (10 µM)
[1]
  morphology score: -0.0418
[2]
  SARS-CoV-2 infection rate: 115% (inactive)

## O=C(O)C(=O)Nc1cccc(-c2nnn[nH]2)c1 [acitazanolast] (10 µM)
[1]
  morphology score: 0.235
[2]
  SARS-CoV-2 infection rate: 95% (inactive)

## C[C@@]12CC[C@@H]3[C@@](CC[C@H]4[C@@]3(C)CCC[C@@]4(C)C(=O)O)(CC1=O)C2 [isosteviol] (10 µM)
[1]
  morphology score: 0.144
[2]
  SARS-CoV-2 infection rate: 100% (inactive)

## COC[C@@H](c1ccc(C(F)(F)F)cc1)N1CCN(C2(C)CCN(C(=O)c3c(C)ncnc3C)CC2)C[C@@H]1C [vicriviroc] (10 µM)
[1]
  morphology score: 0.189
[2]
  SARS-CoV-2 infection rate: 100% (inactive)

## O=C(NN1C(=O)[C@@H]2[C@@H]3C=C[C@@H]([C@H]4C[C@@H]34)[C@@H]2C1=O)c1ccc(C(F)(F)F)cc1 [tecovirimat] (10 µM)
[1]
  morphology score: -0.108
[2]
  SARS-CoV-2 infection rate: 102% (inactive)

## NC(=O)c1ncn([C@@H]2O[C@H](CO)[C@@H](O)[C@H]2O)c1N [acadesine] (10 µM)
[1]
  morphology score: 0.00261
[2]
  SARS-CoV-2 infection rate: 98.5% (inactive)
